Data: PubChem BioAssay (EPA / NIEHS)
Records with an inconclusive call do not appear. Activity calls are given as the source filed them. How the source made its calls: active means hit-call score of the fitted dose curve at least 0.9, where 1 is the maximum; inconclusive means response in the unintended direction; inactive means score below 0.9.

Experiments:
[1] = target: Cellular tumor antigen p53 (Homo sapiens) (UniProt P04637); assay: TOX21_p53_BLA_p2_ratio: Tox21 HCT-116 p53 Agonism Beta-lactamase Assay, Ratio, Phase 2 (AID 2283592)
Cellular tumor antigen p53 (Homo sapiens), sequence (P04637 whole entry, looked up): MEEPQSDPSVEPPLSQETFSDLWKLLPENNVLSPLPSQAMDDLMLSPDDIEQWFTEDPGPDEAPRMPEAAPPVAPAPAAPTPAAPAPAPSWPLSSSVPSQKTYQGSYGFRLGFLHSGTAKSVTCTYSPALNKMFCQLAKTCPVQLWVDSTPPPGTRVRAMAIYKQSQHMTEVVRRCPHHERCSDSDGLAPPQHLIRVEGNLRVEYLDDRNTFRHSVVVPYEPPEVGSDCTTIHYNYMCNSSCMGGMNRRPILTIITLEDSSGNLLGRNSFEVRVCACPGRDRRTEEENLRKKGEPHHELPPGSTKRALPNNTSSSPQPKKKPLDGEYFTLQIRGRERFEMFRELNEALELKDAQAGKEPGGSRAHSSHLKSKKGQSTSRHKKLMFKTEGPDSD
Method in brief: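 Cleaved-to-uncleaved substrate ratio (460 vs 530 nm) measured in HCT116 cells with an inducible beta-lactamase reporter linked to p53 activity. Compounds incubated 16 h at 37C before 2 h room-temperature CCF4-AM loading.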

[2] = target: Cellular tumor antigen p53 (Homo sapiens) (UniProt P04637); assay: TOX21_p53_BLA_p3_ratio: Tox21 HCT-116 p53 Agonism Beta-lactamase Assay, Ratio, Phase 3 (AID 2283596)
Method in brief: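 Cells were seeded at 4000/well, rested 5 h at 37C, then dosed with DMSO compound solutions (217-fold dilution) for 16 h. CCF4-AM substrate was loaded for 2 h at room temperature, and the 460/530 nm emission ratio was fitted for gain of signal versus DMSO.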

[3] = target: Cellular tumor antigen p53 (Homo sapiens) (UniProt P04637); assay: TOX21_p53_BLA_p5_ratio: Tox21 HCT-116 p53 Agonism Beta-lactamase Assay, Ratio, Phase 5 (AID 2283599)
Method in brief: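 HCT-116 p53-bla cells (4000/well) plated 5 h, dosed with compound (217-fold DMSO dilution) for 16 h at 37 C; CCF4-AM substrate 2 h at room temperature. Activity is the 460/530 nm emission ratio (405 nm excitation), fitted in gain-of-signal direction versus DMSO.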

[4] = target: Cellular tumor antigen p53 (Homo sapiens) (UniProt P04637); assay: TOX21_p53_BLA_p4_ratio: Tox21 HCT-116 p53 Agonism Beta-lactamase Assay, Ratio, Phase 4 (AID 2283601)
Method in brief: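 HCT-116 p53 beta-lactamase reporter cells (4000/well) preincubated 5 h, then compound (217-fold dilution of DMSO stock) for 16 h at 37C. CCF4-AM substrate added 2 h at room temperature; 460/530 nm emission ratio fitted upward versus DMSO.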

[5] = TOX21_p53_BLA_p5_viability: Viability Assessment in the Tox21 HCT-116 p53 Agonism Beta-lactamase Assay, Phase 5 (AID 2283600)
Method in brief: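 Viability is taken from cellular ATP content, measured by luciferase luminescence in the same wells after the beta-lactamase ratio read. Cells are seeded at 4000 per well and exposed to DMSO-dissolved compounds, diluted 217-fold, for 16 h.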

[6] = TOX21_p53_BLA_p4_viability: Viability Assessment in the Tox21 HCT-116 p53 Agonism Beta-lactamase Assay, Phase 4 (AID 2283597);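 further: hits lower the luminescence signal meaning cytotoxicity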
Method in brief: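 Viability is taken as cellular ATP: after 16 h compound exposure of HCT116 cells and a 2 h room-temperature CCF4-AM substrate step, CellTiter-Glo reagent is added and luminescence is measured 30 min later.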

SMILES | outcome [1] | AC50 [2] | outcome [3] | outcome [4] | outcome [2] | outcome [5] | outcome [6]
CCCOc1ccc2nc(NC(=O)OC)[nH]c2c1 | inactive | 240 nM (active) | inactive | inactive |  |  | 
CN1c2c(nc(N)[nH]c2=O)NCC1CNc1ccc(C(=O)NC(CCC(=O)O)C(=O)O)cc1 (configuration not stated) | inactive |  | inactive | inactive | inactive | inactive | 
C=CC(=O)[O-].C=CC(=O)[O-].[Zn+2] | inactive |  | inactive | inactive | inactive | inactive | 
Cc1cc(=O)c(C(=O)N[C@@H](C(=O)N[C@@H]2C(=O)N3C(C(=O)O)=C(CSc4nnnn4C)CS[C@H]23)c2ccc(O)cc2)c[nH]1 | inactive |  | inactive | inactive | inactive | inactive | 
CCOC(=O)c1ccc(I)cc1 | inactive |  | inactive | inactive | inactive |  | 
Cc1ccccc1OCC(O)CNCCOc1ccc(C(N)=O)cc1 (configuration not stated) | inactive |  | inactive | inactive | inactive |  | 
CN(C)CCN(Cc1ccc(Cl)cc1)c1ccccn1 | inactive |  | inactive | inactive | inactive |  | 
O=Cc1ccc(F)c(Br)c1 | inactive |  | inactive | inactive | inactive |  | 
NC1CCN(c2nc3c(cc2F)c(=O)c(C(=O)O)cn3-c2ccc(F)cc2F)C1 (configuration not stated) | inactive |  | inactive | inactive | inactive |  | 
CC(CN1c2ccccc2Sc2cccnc21)N(C)C (configuration not stated) | inactive |  | inactive | inactive | inactive |  | 
C[C@@](Cc1ccc(O)c(O)c1)(NN)C(=O)O | inactive |  | inactive | inactive | inactive | inactive | 
CCC(C)(Oc1ccc(C2(c3ccc(OC(C)(CC)C(=O)O)cc3)CCCCC2)cc1)C(=O)O (configuration not stated) | inactive |  | inactive |  |  |  | inactive
C[C@@H](N)C(=O)O | inactive |  |  | inactive | inactive | inactive | 
NC(=O)Cc1cccc(C(=O)c2ccccc2)c1N | inactive |  |  | inactive | inactive |  | 
C#CC(O)CCCCC (configuration not stated) | inactive |  |  | inactive | inactive | inactive | 
CCCCCO | inactive |  |  | inactive | inactive |  | 
CCc1ccc(C(=O)C(C)CN2CCCCC2)cc1 (configuration not stated) | inactive |  | inactive |  |  | inactive | inactive
N=C(N)c1ccccc1 | inactive |  |  | inactive | inactive | inactive | 
CCn1ccnc1CC1COc2ccccc2O1 (configuration not stated) | inactive |  | inactive |  |  | inactive | inactive
